We go through ten compounds from PubChem BioAssay.

Test [1] can be described thus: HepG2 liver cancer cell viability effects, profiling panel, resazurin fluorescence, 24 h, PK04 Diversity Set (AID 1172). The settings on record: higher = more signal. Background: The colour change of resazurin is a common sign of viable cells or microbes.
A short description of test [2]: basal S. cerevisiae growth modulation, no modifier, primary screen, OD600, strain BY4716, 24 h, basal condition (AID 1173). The settings on record: OD600, 24 h, higher = more signal, called active from +8 up or from −8 down.
The nature of test [3]: MM1S myeloma cell viability, profiling panel, resazurin fluorescence, basal, 24 h, PK04 Diversity Set (AID 1174).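 Also: MM1S multiple myeloma cell line.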 As to conditions: higher = more signal, called active from +8 up or from −8 down.
In test [4] the target is Dihydroorotate dehydrogenase (quinone), mitochondrial (Plasmodium falciparum (isolate 3D7)) (UniProt Q08210). The test is described as follows: PfDHODH enzyme inhibitors, primary screen, biochemical, C-terminal His tag, absorbance 600 nm (AID 1175).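 Also: recombinant parasite enzyme with a five histidine tag at its C terminus.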 As to conditions: DCIP absorbance 600 nm, higher = more signal, called active from +8 up or from −8 down.
Sequence of Dihydroorotate dehydrogenase (quinone), mitochondrial (Plasmodium falciparum (isolate 3D7)) (Q08210 whole entry, looked up): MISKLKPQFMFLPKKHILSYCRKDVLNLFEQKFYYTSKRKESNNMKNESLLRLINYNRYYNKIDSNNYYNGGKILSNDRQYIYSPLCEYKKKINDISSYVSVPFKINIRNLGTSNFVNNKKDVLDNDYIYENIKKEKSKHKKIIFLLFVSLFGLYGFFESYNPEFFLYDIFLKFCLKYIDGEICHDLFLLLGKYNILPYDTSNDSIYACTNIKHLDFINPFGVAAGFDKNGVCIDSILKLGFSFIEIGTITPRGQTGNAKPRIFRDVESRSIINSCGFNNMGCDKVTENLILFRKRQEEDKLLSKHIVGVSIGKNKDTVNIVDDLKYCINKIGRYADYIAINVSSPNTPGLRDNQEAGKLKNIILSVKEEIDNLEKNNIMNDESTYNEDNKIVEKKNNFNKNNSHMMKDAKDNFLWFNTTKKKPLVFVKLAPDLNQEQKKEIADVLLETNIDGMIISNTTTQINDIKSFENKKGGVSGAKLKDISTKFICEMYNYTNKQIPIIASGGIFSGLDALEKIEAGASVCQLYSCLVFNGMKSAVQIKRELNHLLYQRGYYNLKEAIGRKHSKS
Test [5] can be described thus: P. aeruginosa biofilm formation inhibitors, primary screen, strain PAO1, LB-PBS medium, absorbance 600 nm (AID 1176). The settings on record: P. aeruginosa PAO1 growth/biofilm, A600, 12 h; higher = more signal.
A short description of test [6]: S. cerevisiae RM11-1a growth modifiers, primary screen, strain RM11-1a, OD600, basal, 24 h (AID 1177).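 Also: cultures grown under basal conditions with no added stressor.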 The settings on record: OD600, 24 h, higher = more signal, called active from +8 up or from −8 down.
Test [7] is described as follows: E. coli acrAB mutant growth effects, primary screen, E. coli filamentation inducers, strain DRC39, OD650, 24 h (AID 1178).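 Also: growth measured as culture turbidity by optical density at 650 nm.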 The settings on record: higher = more signal, called active from +8 up or from −8 down.
Test [8] in a line: E. coli acrAB mutant growth effects, primary screen, E. coli filamentation inducers, strain DRC39, OD650, 48 h (AID 1179).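 Also: screen aims at cell division blockers that make cells filament.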 The settings on record: E. coli DRC39 delta-acrAB growth, higher = more signal, called active from +8 up or from −8 down.
The nature of test [9]: RPMI8226 myeloma cell viability, profiling panel, resazurin fluorescence, basal, 24 h, PK04 Diversity Set (AID 1180).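 Also: RPMI8826 multiple myeloma cell line at 5000 cells per well.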 The settings on record: higher = more signal.
The target in test [10] is E3 ubiquitin-protein ligase XIAP (Homo sapiens) (UniProt P98170). The test is described as follows: XIAP binders, primary screen, biophysical, small-molecule microarray, fluorescence 635 nm (AID 1181).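 Also: score merges 667 nm emission and signal to noise over triplicate slides.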 As to conditions: small-molecule microarray binding, higher = more signal.
Sequence of E3 ubiquitin-protein ligase XIAP (Homo sapiens) (P98170 whole entry, looked up): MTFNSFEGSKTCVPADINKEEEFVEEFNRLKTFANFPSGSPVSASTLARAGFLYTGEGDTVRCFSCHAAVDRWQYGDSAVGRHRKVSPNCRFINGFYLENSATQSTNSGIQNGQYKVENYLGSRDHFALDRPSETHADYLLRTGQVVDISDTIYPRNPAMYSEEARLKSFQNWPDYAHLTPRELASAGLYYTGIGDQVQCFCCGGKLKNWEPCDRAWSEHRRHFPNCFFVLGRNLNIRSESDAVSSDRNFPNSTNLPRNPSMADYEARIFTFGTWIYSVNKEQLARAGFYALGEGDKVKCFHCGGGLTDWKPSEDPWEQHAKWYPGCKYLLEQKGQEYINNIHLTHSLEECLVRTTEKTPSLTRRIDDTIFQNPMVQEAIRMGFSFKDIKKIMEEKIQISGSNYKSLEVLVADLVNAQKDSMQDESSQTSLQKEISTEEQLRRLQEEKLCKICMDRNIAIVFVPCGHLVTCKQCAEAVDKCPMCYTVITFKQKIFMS
Test [11] concerns XIP peptide (Xip251-270) binding. The test is described as follows: small-molecule binders of XIP peptide, primary screen, biochemical, small-molecule microarray, fluorescence 635/667 nm, 0.1 µg/mL protein (AID 1182). As to conditions: fluorescent protein binding, 635 nm, higher = more signal, called active from +8 up or from −8 down.
The next test concerns XIP peptide (Xip251-270). The test is described as follows: small-molecule binders of XIP peptide, primary screen, biochemical, small-molecule microarray, fluorescence 635/667 nm, 0.5 µg/mL protein (AID 1183). As to conditions: small-molecule microarray binding, fluorescence 635 nm; higher = more signal.
A short description of test [12]: Plasmodium falciparum growth inhibition, primary screen, strain 3D7, DAPI fluorescence, 100 nL (AID 1184).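 Also: parasites grown inside human red blood cells in medium with human serum.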 As to conditions: P. falciparum 3D7 growth, 3 d, higher = more signal.
Test [13] has as its target Homeobox protein Hox-A13 (Mus musculus) (UniProt Q62424). As to the kind of experiment: inhibitors of HoxA13-DNA binding, primary screen, biochemical, fluorescence polarization, labeled oligonucleotide (AID 1185). As to conditions: 15 min, higher = more signal, called active from +8 up or from −8 down.
Test [14] in a line: inhibitors of hydroxyurea-induced Chk1 phosphorylation, primary screen, imaging, HeLa, phospho-Chk1 antibody, percent positive cells (AID 1186). The settings on record: hydroxyurea-induced phospho-Chk1 immunofluorescence imaging, higher = more signal.
A short description of test [15]: inhibitors of hydroxyurea-induced Chk1 phosphorylation, primary screen, imaging, HeLa, phospho-Chk1 nuclear intensity (AID 1187). As to conditions: hydroxyurea-induced phospho-Chk1 immunofluorescence imaging, higher = more signal.

Active and inactive are the calls of the source. Unless noted, no rule for the calls is given here.

Sequence of Homeobox protein Hox-A13 (Mus musculus) (Q62424 whole entry, looked up): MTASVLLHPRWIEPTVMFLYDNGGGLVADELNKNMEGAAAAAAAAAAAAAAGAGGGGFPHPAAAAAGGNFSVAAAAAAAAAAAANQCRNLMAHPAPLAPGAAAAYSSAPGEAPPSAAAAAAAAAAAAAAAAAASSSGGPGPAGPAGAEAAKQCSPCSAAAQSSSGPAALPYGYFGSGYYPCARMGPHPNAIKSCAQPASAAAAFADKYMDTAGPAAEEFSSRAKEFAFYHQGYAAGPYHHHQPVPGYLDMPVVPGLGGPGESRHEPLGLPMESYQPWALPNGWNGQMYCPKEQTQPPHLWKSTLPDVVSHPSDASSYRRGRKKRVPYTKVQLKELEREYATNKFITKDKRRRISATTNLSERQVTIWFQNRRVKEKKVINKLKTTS

On to `CC(=O)NCCCC[C@@H]1NC(=O)[C@@H]2C[C@H](C(=O)NCCCCCN)[C@H](c3cccc(OCCO)c3)N2C1=O`, for which the z-score in test [1] is 0.619; in [2] it was -0.659 (inactive); in test [3], 0.427 (inactive); in test [5], 0.392 (inactive); in test [6] it was -1.42 (inactive); in [7], 1.03 (inactive). The z-score is 1.9 (inactive) in test [8]; 0.0926 in test [9]; 0.0297 in [12]; -2.54 (inactive) in [13]; -1.16 (inactive) in test [14]; -0.913 (inactive) in test [15]. Besides, the composite z-score in test [4] is -0.585 (inactive); in test [10], 0.087; in [11], 0.845 (inactive); with XIP peptide (Xip251-270) it was 0.878.
With `C#CCN(Cc1ccccc1Br)[C@H](/C=C/c1ccccc1)[C@@H](O)Cc1ccccc1`, the z-score is 1.71 in test [1]; 0.31 (inactive) in test [2]; -0.309 (inactive) in [3]; -0.0825 (inactive) in test [5]; 1.05 (inactive) in test [6]; 1.84 (inactive) in test [7]. Further, the z-score in test [8] was 1.24 (inactive); in [9] it was -0.971; in test [12], -0.717; in test [13] it was -0.384 (inactive); in [14], -0.162 (inactive); in [15] it was 0.103 (inactive). In addition, the composite z-score is 0.342 (inactive) in [4], -0.0559 in test [10], -0.368 (inactive) in [11] and -0.115 in the test on XIP peptide (Xip251-270).
Consider `O=c1cccc(-c2ccc([N+](=O)[O-])cc2)o1`, for which the z-score in test [1] was 0.269; in test [2] it was -0.589 (inactive); in test [3] it was 0.697 (inactive); in [5] it was 0.201 (inactive); in test [6], -0.376 (inactive); in test [7], -0.0154 (inactive). The z-score in test [8] is 1.34 (inactive); in test [9], -0.425; in test [12] it was -0.799; in test [13], -0.755 (inactive); in test [14], -0.419 (inactive); in [15], -0.202 (inactive). Moreover, the composite z-score in [4] was -0.371 (inactive); in test [10] it was 0.515; in test [11], 0.164 (inactive); in the test with XIP peptide (Xip251-270), -0.163.
With `COC(=O)c1c(CC[C@@H](CO)NC(=O)N2CCC[C@H]2Cn2cc(C3(O)CCCCC3)nn2)oc(C(C)=O)c1C(=O)OC`, the z-score is -0.089 in [1]; -0.212 (inactive) in [2]; -0.66 (inactive) in [3]; -0.546 (inactive) in test [5]; -0.37 (inactive) in [6]; 0.294 (inactive) in test [7]. In addition, the z-score is -0.0642 (inactive) in test [8]; -0.302 in test [9]; -0.373 in [12]; -4.77 (inactive) in test [13]; -0.125 (inactive) in test [14]; -0.0208 (inactive) in [15]. Moreover, the composite z-score in test [4] was -0.0366 (inactive); in [10], -0.0448; in [11] it was 0.812 (inactive); in the test with XIP peptide (Xip251-270), 0.499.
In the case of `O=C1CS(=O)(=O)C(c2cccc([N+](=O)[O-])c2)N1c1ccccc1` (stereo not given), the z-score in [1] is 0.946; in test [2], -1.3 (inactive); in test [3], 0.973 (inactive); in test [5], 0.627 (inactive); in [6], -0.818 (inactive); in test [7], 1.16 (inactive). Besides, the z-score in test [8] was 1.21 (inactive); in test [9], 0.511; in [12], 0.66; in test [13], 0.011 (inactive); in test [14], -0.346 (inactive); in [15], -0.291 (inactive). In addition, the composite z-score is -1.21 (inactive) in test [4], 0.0055 in test [10], 0.784 (inactive) in test [11] and 0.263 with XIP peptide (Xip251-270).
As for `CC1CC/C=C\[C@H]2OC34C=CCN(c5ccc(Cl)cc5)C(=O)[C@H]3N(C(C)CO)C(=O)[C@]4(C)C2C(=O)O1` (stereo not given in full), the z-score was 0.66 in [1]; -0.876 (inactive) in test [2]; 0.535 (inactive) in [3]; -0.428 (inactive) in [5]; 0.33 (inactive) in test [6]; 1.31 (inactive) in test [7]. Moreover, the z-score in [8] was 1.48 (inactive); in test [9] it was 0.555; in test [12] it was -0.111; in [13], -4.76 (inactive); in test [14], 0.558 (inactive); in [15], -0.11 (inactive). Besides, the composite z-score in [4] is 0.291 (inactive); in [10], 0.3; in test [11], -0.103 (inactive); with XIP peptide (Xip251-270) it was -0.279.
In the case of `COCCOC(=O)N1C(=O)[C@@]2(c3cc(C#CC4=CCCCC4)ccc31)[C@H](c1ccccc1OCCO)N1[C@H](c3ccccc3)[C@H](c3ccccc3)OC(=O)[C@H]1[C@@H]2C(=O)NC[C@H](O)c1ccccc1`, the z-score in [1] is -1.14; in test [2], 0.861 (inactive); in test [3], -2.19 (inactive); in test [5], 1.92 (inactive); in test [6], 2.08 (inactive); in test [7], -0.609 (inactive). Moreover, the z-score in test [8] is -0.255 (inactive); in [9], -3.52; in test [12] it was -1.93; in [13], 0.449 (inactive); in test [14], 0.0064 (inactive); in test [15] it was -0.175 (inactive). The composite z-score was -0.158 (inactive) in test [4], -0.0476 in [10], 1.57 (inactive) in test [11] and 0.742 in the test with XIP peptide (Xip251-270).
For the compound `CN(C)c1ccc(C(O)C2C=CC3C(=O)NC(=O)C3N2Nc2ccccn2)cc1` (stereo not given), the z-score is -0.8 in [1]; 1.03 (inactive) in test [2]; -1.21 (inactive) in test [3]; 0.503 (inactive) in test [5]; 0.489 (inactive) in [6]; -0.738 (inactive) in test [7]. In addition, the z-score in [8] is 0.0674 (inactive); in test [9] it was -1.79; in test [12], 0.597; in test [13], -2.26 (inactive); in test [14], 0.431 (inactive); in test [15], 0.493 (inactive). The composite z-score in [4] was 0.957 (inactive); in [10], 0.0726; in test [11], -0.181 (inactive); with XIP peptide (Xip251-270) it was -0.0515.
In the case of `CC(C)N1CC=CC23O[C@@H]4C=CCCOC(=O)C4[C@H]2C(=O)N(CCCO)[C@@H]3C1=O` (stereo not given in full), the z-score in test [1] was 1.12; in test [2], -0.951 (inactive); in [3], 0.348 (inactive); in test [5], -0.276 (inactive); in [6] it was 0.0977 (inactive); in test [7], -0.463 (inactive). In addition, the z-score in test [8] is 0.32 (inactive); in test [9], -0.114; in [12], -2.07; in test [13], -4.97 (inactive); in test [14], -0.0561 (inactive); in [15], -0.12 (inactive). Besides, the composite z-score was -0.926 (inactive) in test [4], 0.152 in [10], 0.431 (inactive) in test [11] and 0.598 in the test on XIP peptide (Xip251-270).
In the case of `O=C1C2C=CC(C(O)C3CC=CCC3)N(Nc3ccccc3)C2C(=O)N1c1ccccc1` (stereo not given), the z-score in test [1] was -0.868; in test [2] it was -1.22 (inactive); in [3], -1.57 (inactive); in test [5] it was 1.18 (inactive); in [6] it was -0.197 (inactive); in [7], -0.572 (inactive). Besides, the z-score in [8] is -0.658 (inactive); in test [9], -1.12; in [12], -0.653; in test [13] it was -3.25 (inactive); in [14] it was 0.639 (inactive); in test [15], 0.201 (inactive). Also, the composite z-score in [4] was -0.558 (inactive); in test [10] it was 0.251; in test [11], 0.767 (inactive); in the test on XIP peptide (Xip251-270), 0.748.
